Screens: PubChem, several laboratories
The list is not random: actives were taken first. Their share in the collection is about 2.3%.
MCL1 BIM primary – MCL1-BIM-BH3 interaction inhibition (human); AID 2057; 0.68% of 320,000 active; Q07820; GST-MCL1 / FITC-Bim-BH3 fluorescence polarization; inhibition, % at 10.9 µM;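 active means inhibition above the mean inhibition of all tested compounds plus 3 SD, set per campaign, cut at about 40% in these data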;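 further: 0% = DMSO wells and 100% = unlabeled Bim-BH3 peptide control; higher means more loss of mP so more displacement of Bim peptide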
Mcl1 Bid PPI – Mcl-1/Bid interaction inhibition. Q07820. inhibition, % at 21.7 µM. AID 1021. TR-FRET Mcl-1/Bid-Dy647 peptide binding, 1536-well. 0.97% of 220,000 active;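 active means compounds that cut the binding signal by more than half at the single screening dose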;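 further: His-tagged Mcl-1 with europium anti-His antibody binding Bid BH3 peptide; 0% = Mcl-1 plus peptide wells and 100% = peptide-only wells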
BCLXL inh – Bcl-xL (human) inhibition | GST-Bcl-xL / FITC-Bim BH3 peptide fluorescence polarization | inhibition, % at 10.9 µM | 0.7% of 320,000 active | AID 2129;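 active means inhibition above the mean of all tested compounds plus 3 SD, cutoff set per campaign, cut at about 30% in these data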;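 further: 0% = DMSO wells and 100% = unlabeled Bim-BH3 peptide competitor; inhibitors lower millipolarization by displacing the labeled peptide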
GLD-1 TGE inh – GLD-1-TGE RNA interaction inhibition (C. elegans). AID 2280. purified GLD-1 + fluorescein TGE RNA, fluorescence polarization. Q17339. inhibition, % at 5.96 µM. 0.44% of 320,000 active;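 active means percent inhibition above a per-plate cutoff, the plate mean of test compounds plus 3 SD, cut at about 30% in these data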;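 further: 0% = DMSO wells with GLD-1 and probe and 100% = wells lacking GLD-1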
Target sequence (Q17339 whole entry, looked up): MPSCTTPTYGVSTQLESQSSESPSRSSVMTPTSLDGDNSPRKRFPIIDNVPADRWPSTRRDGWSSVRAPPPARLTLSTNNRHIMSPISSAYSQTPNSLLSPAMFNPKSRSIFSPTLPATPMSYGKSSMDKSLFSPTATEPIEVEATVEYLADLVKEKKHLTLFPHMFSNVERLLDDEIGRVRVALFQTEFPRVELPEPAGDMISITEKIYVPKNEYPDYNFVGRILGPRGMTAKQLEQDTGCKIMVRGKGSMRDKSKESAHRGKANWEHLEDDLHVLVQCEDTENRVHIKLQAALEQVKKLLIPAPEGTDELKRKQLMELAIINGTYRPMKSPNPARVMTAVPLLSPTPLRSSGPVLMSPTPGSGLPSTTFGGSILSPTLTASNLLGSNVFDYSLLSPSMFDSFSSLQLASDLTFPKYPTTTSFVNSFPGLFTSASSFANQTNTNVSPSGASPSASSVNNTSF
Mcl1 Noxa PPI – disrupts binding of human Mcl-1 to Noxa peptide; Q07820; TR-FRET Mcl-1/Noxa peptide binding, 2 h; inhibition, % at 21.7 µM; 1.5% of 220,000 active; AID 1022;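 active means compounds that cut the protein-peptide binding signal by more than 50% relative to plate controls in a single-dose test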;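 further: His-tagged Mcl-1 with rhodamine Noxa BH3 peptide and terbium anti-His antibody; 0% = Mcl-1 plus Noxa peptide wells and 100% = peptide-only wells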
Bim-Mcl-1 – disrupts Bim peptide binding to human Mcl-1; Q07820; Bead-based flow cytometry, Bim peptide-Mcl-1 binding; inhibition, % at 10 µM; 0.1% of 190,000 active; in the data active means inhibition above about 40%;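 further: 0% = no compound tracer wells and 100% = peptide blocker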
The depositor's hits bear a star; . = no result given; ! = not confirmed by another sample.

SMILES	MCL1 BIM primary	Mcl1 Bid PPI	BCLXL inh	GLD-1 TGE inh	Mcl1 Noxa PPI	Bim-Mcl-1
Oc1ccccc1Nc1nc(NCc2ccccc2)c2ccccc2n1	9	-20	1	7	59*	-4
COc1ccc(-n2nc(C(=O)NCC(=O)NCc3ccc(F)cc3)c3ccccc3c2=O)cc1	6	.	6	-4	.	.
COc1cc(/C=N/NC(=O)c2cc(-c3ccc4c(c3)OCO4)n[nH]2)ccc1O	16	1	5	5	55*	9
N#CCCn1cc(/C=C/C(=O)O)c(-c2ccc(F)cc2)n1	1	-14	2	3	-2	2
CCSc1nc2ccccc2n1C(=O)/C=C\c1ccc(OC)c(OC)c1	1	-25	6	-5	62*	-2
O=C1CC(N2CCN(S(=O)(=O)c3ccccc3)CC2)C(=O)N1c1ccccc1 (configuration not stated)	-5	-8	-2	4	92*	.
O=C(CN1CCN(C(=O)c2ccco2)CC1)Nc1c2c(nc3c1CCC3)CCCC2	.	51*	.	.	-19	-5
CC1CCCCC1NC(=O)COC(=O)c1ccc2ncsc2c1 (configuration not stated)	5	.	2	1	.	.
CC(OC(=O)c1cccc(-n2cnnn2)c1)c1nc2ccccc2c(=O)[nH]1 (configuration not stated)	-5	.	-4	-3	.	.
O=C(CCN1C(=O)/C(=C/c2ccc3c(c2)OCO3)SC1=S)NNC(=O)c1cccnc1	-9	53*	-5	-2	35	-21
CS(=O)(=O)Cc1ccc(C(=O)N2CCCC2c2cccs2)cc1 (configuration not stated)	-4	.	1	-4	.	.
O=C(COC(=O)c1ccc(Br)o1)Nc1ncc([N+](=O)[O-])s1	35	.	13	-2	.	.
O=C(CSc1nc(C2CC2)nc2ccccc12)N1CCCCC1	2	.	6	-5	.	.
CN1CCN(CCCCOc2ccccc2C=O)CC1	1	56*	2	-6	14	-3
O=C1c2cccc3c(N4CCCCC4)ccc(c23)C(=O)N1c1ccccc1O	-5	-11	35*	22	-23	-3
O=[N+]([O-])c1cc([N+](=O)[O-])c2c(=Nc3ccccc3)n(-c3ccccc3)n(O)c2c1	8	-28	13	-1	62*	11
COc1ccc(CN2CCN(S(=O)(=O)c3ccc(F)cc3)CC2)cc1OC	5	35	0	4	13	-1
O=C1c2ccccc2C(=O)N1Cc1ccco1	-2	3	4	-3	8	4
CSCCCN1CCCC(CO)(Cc2ccccc2F)C1 (configuration not stated)	3	.	5	-6	.	.
COc1cccc(NC(=O)C(=O)N/N=C/c2cc(C)n(-c3ccc(Cl)c(Cl)c3)c2C)c1	4	93*	-1	-3	-1	2
Cc1ccc(-c2nc(Nc3ccc(O)cc3)c3ccccc3n2)cc1	5	.	2	-6	.	.
O=C(c1ccccc1)N1N=C(C(F)(F)F)CC1(O)c1ccc(F)cc1 (configuration not stated)	0	.	2	-1	.	.
C=CCn1c(SCC(=O)Nc2ccc(N3CCOCC3)cc2)nnc1-c1ccncc1	-3	.	0	0	.	.
COc1cc2c(c(OC)c1OC)CCc1cnoc1-2	-5	-60	2	3	-20	.
CC1(C)Oc2ccc(C(=O)Nc3ccccc3)cc2N(CC#N)C1=O	-5	.	7	8	.	.
SMILES	MCL1 BIM primary	Mcl1 Bid PPI	BCLXL inh	GLD-1 TGE inh	Mcl1 Noxa PPI	Bim-Mcl-1
CCOC(=O)c1cc(C#N)c(SCC(=O)O)[nH]c1=O	4	46	7	2	-8	-1
COc1cccc(-c2ccc3c(N)c(C(=O)NC4CC4)sc3n2)c1	3	-26	-6	5	22	.
O=C(CSc1nnc(CNC(=O)c2cccs2)o1)Nc1cccc(Cl)c1	4	.	2	0	.	.
O=[N+]([O-])c1ccc2c(c1)nnn2-c1ccccc1	6	.	6	9	.	.
Cc1ccc(-c2cccc(CN3CCN(C4CCN(C(C)C)CC4)C(CCO)C3)c2)o1 (configuration not stated)	3	-32	13	-4	17	-4
CCOC(=O)/C=C(\C)Sc1cc(O)c2ccccc2c1O	.	-10	.	.	88*	.
C=CCn1c(N)cc(=O)nc1SCC(=O)Nc1ccc(C(=O)OCC)cc1	-4	.	-2	6	.	.
Cc1cc2nc(CO)[nH]c2cc1C	4	-28	-1	0	-1	.
C(=N\N1CCN(Cc2cccc3ccccc23)CC1)/c1cccnc1	-6	58*	-4	7	-9	0
Cc1ccc(NC(=O)CCN2CC(C)OC(C)C2)cc1C (configuration not stated)	7	.	0	7	.	.
Cn1cccc1Cc1nnc(SCC(=O)Nc2cccc(Cl)c2)n1-c1ccc(F)cc1	5	65*	2	2	3	-2
Cc1cccc(CS(=O)(=O)Cc2ccc(C(=O)O)o2)c1	4	-2	3	-2	56*	-5
CCNc1sc(C(=O)c2cccs2)c(N)c1-c1nc2ccccc2s1	15	-47	20	29	55*	4
ONc1cccnc1-n1nc(C(F)(F)F)cc1C(F)(F)F	35	-40	38*	22	8	-4
COc1ccc(NC(=O)CN(C)C(C)C(=O)NC(=O)NC2CCCCC2)cc1 (configuration not stated)	-8	.	-6	3	.	.
COc1ccc(C2=CC3=C(Br)C(=O)C(C)(OC(=O)c4ccc(Cl)nc4)C(=O)C3=CO2)cc1 (configuration not stated)	26	-10	21	9	53*	.
Cc1cccc(NC(=O)c2ccc(S(=O)(=O)N3CCCC3)cc2)c1C	11	.	3	0	.	.
COc1ccc(N)c2c1OCCC2=O	11	-64	3	0	57*	-2
O=C(NCC1CCCO1)c1ccc(Cn2c(=S)[nH]c3ccccc3c2=O)cc1 (configuration not stated)	-12	-27	-6	3	81*	-2
CCOc1ccc(C(C)(C)C)cc1S(=O)(=O)Nc1ccncc1	-1	.	0	2	.	.
Cc1ccc(-n2c(SCC(=O)NCc3ccco3)nnc2-c2cccnc2)cc1	-8	-24	-1	-3	-8	-6
CC1CCCCN1CCNC(=O)c1cc2c(=O)n(C)c3ccccc3c2n1C (configuration not stated)	29	-8	34*	-50	26	-2
O=C(c1cc(F)ccc1F)C1CCCN(C(=O)CCc2cnccn2)C1 (configuration not stated)	1	-17	-2	-1	-3	-3
COc1cc2c(=O)n(Cc3ccccc3)c(=O)n(CC(=O)NCc3ccco3)c2cc1OC	.	52*	.	.	-57	0
CCOC(=O)[C@H]1[C@H]2COc3ccc(C)cc3[C@@H]2N2C(=O)CN(Cc3ccc(Cl)cc3)C(=O)[C@@]12C	3	.	5	-1	.	.
CCCCC1=CC2=CC(=O)C(C)(OC(=O)C3CCCC3)C(=O)C2=CO1 (configuration not stated)	32	-55	11	36*	40	.
COc1ccc(-c2cc(=O)oc3cc(OC(C)C(=O)O)ccc23)cc1 (configuration not stated)	0	29	0	4	13	-3
